# Experimental data: PubChem BioAssay AID1159580 (chemical genetic matrix, 2015)
# Among all 5,500 compounds or so, about 2,000 (36%) were called active. Not shown: some 18% with an inconclusive outcome. This is one part of the list. Unmarked numbers belong to inactive results. Cut-off read from the data, not from the text of the source: active = normalized growth mostly below about 0.91 (no sharp cut-off); inconclusive = no clear call, values can overlap the other calls; inactive = mostly above about 0.92.
# Assay: chemical genetic growth profiling, strain panel (AID 1159580);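 note: tested at 20 µM; growth read once vehicle control cultures reached saturation at 30 °C; 1 = growth at the plate median or of vehicle wells; lower values mean less growth of the strain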
# Conditions: growth OD
compound,measurement,setting,value
O=C(O[C@@H]1Cc2c(O)cc(O)cc2O[C@@H]1c1cc(O)c(=O)c2c(O)c(O)cc([C@H]3Oc4cc(O)cc(O)c4C[C@H]3O)c2c1)c1cc(O)c(O)c(O)c1,normalized growth,"S. cerevisiae deletion strains, locus YJR066W, strain TOR1, active compounds read low",0.969
same,normalized growth,"S. cerevisiae deletion strains, locus YKL009W, strain mrt4, active compounds read low",1.05
same,normalized growth,"S. cerevisiae deletion strains, locus YKL068W, active compounds read low",1.04
same,normalized growth,"S. cerevisiae deletion strains, locus YKL085W, strain MDH1 (second series), active compounds read low",1.03
same,normalized growth,"S. cerevisiae deletion strains, locus YKL085W, strain MDH1, active compounds read low",1.03
same,normalized growth,"S. cerevisiae deletion strains, locus YKL160W, strain elf1, active compounds read low",0.709 (active)
same,normalized growth,"S. cerevisiae deletion strains, locus YKL190W, strain CNB1, active compounds read low",0.211 (active)
same,normalized growth,"S. cerevisiae deletion strains, locus YKR001C, strain vps1, active compounds read low",0.809 (active)
same,normalized growth,"S. cerevisiae deletion strains, locus YKR026C, strain gcn3, active compounds read low",0.988
same,normalized growth,"S. cerevisiae deletion strains, locus YKR091W, strain srl3, active compounds read low",0.944
same,normalized growth,"S. cerevisiae deletion strains, locus YLL001W, strain dnm1, active compounds read low",0.658 (active)
same,normalized growth,"S. cerevisiae deletion strains, locus YLL026W, active compounds read low",0.719 (active)
same,normalized growth,"S. cerevisiae deletion strains, locus YLL041C, strain sdh2, active compounds read low",0.79 (active)
same,normalized growth,"S. cerevisiae deletion strains, locus YLR027C, strain aat2, active compounds read low",0.495 (active)
same,normalized growth,"S. cerevisiae deletion strains, locus YLR039C, strain RIC1, active compounds read low",0.271 (active)
same,normalized growth,"S. cerevisiae deletion strains, locus YLR058C, strain SHM2, active compounds read low",0.219 (active)
same,normalized growth,"S. cerevisiae deletion strains, locus YLR102C, strain apc9, active compounds read low",1.02
same,normalized growth,"S. cerevisiae deletion strains, locus YLR113W, strain HOG1, active compounds read low",1.11
same,normalized growth,"S. cerevisiae deletion strains, locus YLR221C, strain rsa3, active compounds read low",0.699 (active)
same,normalized growth,"S. cerevisiae deletion strains, locus YLR258W, strain gsy2, active compounds read low",0.638 (active)
same,normalized growth,"S. cerevisiae deletion strains, locus YLR262C, strain YPT6 (second series), active compounds read low",0.524 (active)
same,normalized growth,"S. cerevisiae deletion strains, locus YLR262C, strain YPT6, active compounds read low",0.552 (active)
same,normalized growth,"S. cerevisiae deletion strains, locus YLR268W, strain sec22, active compounds read low",0.644 (active)
same,normalized growth,"S. cerevisiae deletion strains, locus YLR320W, strain mms22, active compounds read low",0.635 (active)
same,normalized growth,"S. cerevisiae deletion strains, locus YLR330W, strain CHS5, active compounds read low",0.791 (active)
same,normalized growth,"S. cerevisiae deletion strains, locus YLR342W, strain FKS1, active compounds read low",0.423 (active)
same,normalized growth,"S. cerevisiae deletion strains, locus YLR357W, strain rsc2, active compounds read low",0.624 (active)
same,normalized growth,"S. cerevisiae deletion strains, locus YLR370C, strain arc18, active compounds read low",0.593 (active)
same,normalized growth,"S. cerevisiae deletion strains, locus YLR371W, strain rom2, active compounds read low",0.661 (active)
same,normalized growth,"S. cerevisiae deletion strains, locus YLR384C, strain iki3, active compounds read low",0.784 (active)
same,normalized growth,"S. cerevisiae deletion strains, locus YLR418C, strain cdc73, active compounds read low",0.505 (active)
same,normalized growth,"S. cerevisiae deletion strains, locus YML016C, strain PPZ1, active compounds read low",0.111 (active)
same,normalized growth,"S. cerevisiae deletion strains, locus YML032C, strain rad52, active compounds read low",0.968
same,normalized growth,"S. cerevisiae deletion strains, locus YML120C, strain ndi1, active compounds read low",0.727 (active)
same,normalized growth,"S. cerevisiae deletion strains, locus YML124C, strain tub3, active compounds read low",0.949
same,normalized growth,"S. cerevisiae deletion strains, locus YMR058W, strain fet3, active compounds read low",0.0992 (active)
same,normalized growth,"S. cerevisiae deletion strains, locus YMR078C, strain ctf18, active compounds read low",1.01
same,normalized growth,"S. cerevisiae deletion strains, locus YMR125W, strain sto1, active compounds read low",1.04
same,normalized growth,"S. cerevisiae deletion strains, locus YMR129W, active compounds read low",0.789 (active)
same,normalized growth,"S. cerevisiae deletion strains, locus YMR205C, strain PFK2, active compounds read low",0.416 (active)
same,normalized growth,"S. cerevisiae deletion strains, locus YMR223W, strain ubp8, active compounds read low",0.844 (active)
same,normalized growth,"S. cerevisiae deletion strains, locus YMR231W, strain pep5, active compounds read low",0.229 (active)
same,normalized growth,"S. cerevisiae deletion strains, locus YMR263W, strain SAP30, active compounds read low",0.743 (active)
same,normalized growth,"S. cerevisiae deletion strains, locus YMR307W, strain GAS1, active compounds read low",0.426 (active)
same,normalized growth,"S. cerevisiae deletion strains, locus YNL067W, strain RPL9B, active compounds read low",0.547 (active)
same,normalized growth,"S. cerevisiae deletion strains, locus YNL071W, strain lat1, active compounds read low",0.747 (active)
same,normalized growth,"S. cerevisiae deletion strains, locus YNL183C, strain NPR1, active compounds read low",0.963
same,normalized growth,"S. cerevisiae deletion strains, locus YNL209W, strain ssb2, active compounds read low",0.141 (active)
same,normalized growth,"S. cerevisiae deletion strains, locus YNL233W, strain BNI4, active compounds read low",0.623 (active)
same,normalized growth,"S. cerevisiae deletion strains, locus YNL248C, strain rpa49, active compounds read low",0.862 (active)
same,normalized growth,"S. cerevisiae deletion strains, locus YNL250W, strain rad50, active compounds read low",1.05
same,normalized growth,"S. cerevisiae deletion strains, locus YNL271C, strain bni1, active compounds read low",1
same,normalized growth,"S. cerevisiae deletion strains, locus YNL298W, strain CLA4, active compounds read low",0.998
same,normalized growth,"S. cerevisiae deletion strains, locus YNL307C, strain MCK1, active compounds read low",1.01
same,normalized growth,"S. cerevisiae deletion strains, locus YNL322C, strain KRE1 (second series), active compounds read low",0.941
same,normalized growth,"S. cerevisiae deletion strains, locus YNL322C, strain KRE1, active compounds read low",0.243 (active)
same,normalized growth,"S. cerevisiae deletion strains, locus YNR049C, strain mso1, active compounds read low",0.945
same,normalized growth,"S. cerevisiae deletion strains, locus YNR052C, strain pop2, active compounds read low",0.754 (active)
same,normalized growth,"S. cerevisiae deletion strains, locus YOL012C, strain htz1",0.255
same,normalized growth,"S. cerevisiae deletion strains, locus YOL147C, strain pex11, active compounds read low",0.862 (active)
same,normalized growth,"S. cerevisiae deletion strains, locus YOR001W, strain rrp6, active compounds read low",0.736 (active)
same,normalized growth,"S. cerevisiae deletion strains, locus YOR061W, strain CKA2, active compounds read low",0.441 (active)
same,normalized growth,"S. cerevisiae deletion strains, locus YOR069W, strain VPS5, active compounds read low",0.503 (active)
same,normalized growth,"S. cerevisiae deletion strains, locus YOR070C, strain gyp1, active compounds read low",0.569 (active)
same,normalized growth,"S. cerevisiae deletion strains, locus YOR080W, strain dia2, active compounds read low",0.253 (active)
same,normalized growth,"S. cerevisiae deletion strains, locus YOR083W, strain WHI5, active compounds read low",0.541 (active)
same,normalized growth,"S. cerevisiae deletion strains, locus YOR106W, strain vam3, active compounds read low",0.143 (active)
same,normalized growth,"S. cerevisiae deletion strains, locus YOR136W, strain idh2, active compounds read low",0.929
same,normalized growth,"S. cerevisiae deletion strains, locus YOR144C, strain elg1, active compounds read low",0.943
same,normalized growth,"S. cerevisiae deletion strains, locus YOR184W, strain ser1, active compounds read low",0.649 (active)
same,normalized growth,"S. cerevisiae deletion strains, locus YOR231W, strain MKK1, active compounds read low",1.02
same,normalized growth,"S. cerevisiae deletion strains, locus YOR265W, strain rbl2, active compounds read low",0.699 (active)
same,normalized growth,"S. cerevisiae deletion strains, locus YOR270C, strain vph1, active compounds read low",0.255 (active)
same,normalized growth,"S. cerevisiae deletion strains, locus YOR290C, strain snf2, active compounds read low",0.487 (active)
same,normalized growth,"S. cerevisiae deletion strains, locus YOR316C, strain cot1, active compounds read low",1.02
same,normalized growth,"S. cerevisiae deletion strains, locus YPL051W, strain arl3, active compounds read low",0.279 (active)
same,normalized growth,"S. cerevisiae deletion strains, locus YPL078C, strain atp4, active compounds read low",0.731 (active)
same,normalized growth,"S. cerevisiae deletion strains, locus YPL106C, strain sse1, active compounds read low",0.66 (active)
same,normalized growth,"S. cerevisiae deletion strains, locus YPL240C, strain hsp82, active compounds read low",0.779 (active)
same,normalized growth,"S. cerevisiae deletion strains, locus YPL241C, strain CIN2, active compounds read low",0.509 (active)
same,normalized growth,"S. cerevisiae deletion strains, locus YPL256C, strain CLN2, active compounds read low",1.06
same,normalized growth,"S. cerevisiae deletion strains, locus YPR119W, strain clb2, active compounds read low",1.02
same,normalized growth,"S. cerevisiae deletion strains, locus YPR141C, strain kar3, active compounds read low",1.03
same,normalized growth,"S. cerevisiae deletion strains, locus YPR163C, strain tif3, active compounds read low",0.974
same,normalized growth,"S. cerevisiae deletion strains, locus YPR167C, strain met16, active compounds read low",0.918 (active)
same,normalized growth,"S. cerevisiae deletion strains, strain wtn01, active compounds read low",0.679 (active)
same,normalized growth,"S. cerevisiae strains, strain wild type, active compounds read low",0.0985 (active)
